Experimental data from PubChem BioAssay AID1159580 (chemical genetic matrix, 2015).
“And” between values parts separate entries of the source, which are not always exact repeats. Equal entries are not always repeated. Hit rate of the full screen: of about 5,500 compounds, about 2,000 (36%) were called active. About 18% were inconclusive and are not listed. Cut-off read from the data, not from the text of the source: active = normalized growth mostly below about 0.91 (no sharp cut-off); inconclusive = no clear call, values can overlap the other calls; inactive = mostly above about 0.92. This is one part of the list.

Assay: chemical genetic growth profiling, strain panel (AID 1159580);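 note: tested at 20 µM; growth read once vehicle control cultures reached saturation at 30 °C; 1 = growth at the plate median or of vehicle wells; lower values mean less growth of the strain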
Conditions: S. cerevisiae deletion strains, growth OD

Measured: normalized growth

O=c1[nH]c(=O)n(C2C[C@@H](O)[C@@H](CO)O2)cc1F (stereo partly drawn)
inactive: locus YAL013W, strain DEP1, active compounds read low 1.04 | locus YAL021C, strain ccr4, active compounds read low 1.01 | locus YAL026C, strain drs2, active compounds read low 0.996 | locus YAL030W, strain snc1, active compounds read low 0.992 | locus YBL061C, strain skt5, active compounds read low 0.987 | locus YBR009C, strain hhf1, active compounds read low 1 | locus YBR021W, strain FUR4, active compounds read low 1 | locus YBR023C, strain chs3, active compounds read low 1 | locus YBR171W, strain sec66, active compounds read low 0.993 | locus YBR229C, strain ROT2, active compounds read low 1 | locus YBR231C, strain swc5, active compounds read low 1 | locus YBR279W, strain paf1, active compounds read low 1.01 | locus YCL011C, strain gbp2, active compounds read low 1.01 | locus YCL016C, strain dcc1, active compounds read low 0.994 | locus YCL029C, strain bik1, active compounds read low 1.01 | locus YCL061C, strain MRC1, active compounds read low 0.996 | locus YCL069W, strain vba3, active compounds read low 0.987 | locus YCR088W, strain abp1, active compounds read low 0.986 | locus YDL005C, strain med2, active compounds read low 0.992 | locus YDL035C, strain GPR1, active compounds read low 0.99 | locus YDL040C, strain nat1, active compounds read low 1.01 | locus YDL074C, strain BRE1, active compounds read low 1.04 | locus YDL101C, strain DUN1, active compounds read low 1.03 | locus YDL185W, strain tfp1, active compounds read low 1.01 | locus YDL192W, strain arf1, active compounds read low 1.02 | locus YDR001C, strain nth1, active compounds read low 0.979 | locus YDR069C, strain doa4, active compounds read low 0.998 | locus YDR101C, strain arx1, active compounds read low 1.01 | locus YDR137W, strain rgp1, active compounds read low 0.989 | locus YDR159W, strain sac3, active compounds read low 0.992 | locus YDR162C, strain NBP2, active compounds read low 0.993 | locus YDR195W, strain ref2 0.984 | locus YDR297W, strain sur2, active compounds read low 0.998 | locus YDR318W, strain mcm21, active compounds read low 1.01 | locus YDR334W, strain swr1, active compounds read low 0.97 | locus YDR335W, strain msn5, active compounds read low 1.01 | locus YDR388W, active compounds read low 1.01 | locus YDR392W, strain spt3, active compounds read low 0.994 | locus YDR502C, strain sam2, active compounds read low 1.01 | locus YEL003W, strain gim4, active compounds read low 0.989 | locus YEL037C, strain rad23, active compounds read low 0.993 | locus YEL061C, strain CIN8 (second series), active compounds read low 0.981 | locus YEL061C, strain CIN8, active compounds read low 1.01 | locus YER015W, strain faa2, active compounds read low 0.998 | locus YER016W, strain bim1, active compounds read low 1.01 | locus YER110C, active compounds read low 1.02 | locus YER111C, strain swi4, active compounds read low 0.996 | locus YER155C, strain BEM2 (second series), active compounds read low 1.01 | locus YER155C, strain BEM2, active compounds read low 1.01 | locus YER167W, strain BCK2, active compounds read low 1 | locus YFR010W, strain ubp6, active compounds read low 1.01 | locus YGL078C, strain dbp3, active compounds read low 1 | locus YGL086W, strain mad1, active compounds read low 1.01 | locus YGL167C, strain pmr1, active compounds read low 0.996 | locus YGL173C, strain kem1, active compounds read low 1.01 | locus YGL227W, strain vid30, active compounds read low 0.979 | locus YGL240W, strain doc1, active compounds read low 0.972 | locus YGL248W, strain PDE1, active compounds read low 1.03 | locus YGL253W, strain hxk2, active compounds read low 1 | locus YGR078C, strain PAC10, active compounds read low 1.03 | locus YGR135W, strain pre9, active compounds read low 1.01 | locus YGR252W, strain gcn5, active compounds read low 1.01 | locus YHR013C, strain ard1, active compounds read low 1.01 | locus YHR027C, strain rpn1, active compounds read low 0.98 | locus YHR030C, strain SLT2, active compounds read low 1 and 0.982 | locus YHR079C, strain IRE1 (second series), active compounds read low 1.02 | locus YHR079C, strain IRE1, active compounds read low 0.965 | locus YHR094C, strain hxt1, active compounds read low 1.02 | locus YHR129C, strain ARP1, active compounds read low 1.01 | locus YHR142W, strain chs7, active compounds read low 0.985 | locus YHR200W, strain rpn10, active compounds read low 1.01 | locus YIL066C, strain RNR3, active compounds read low 0.988 | locus YIL073C, strain SPO22, active compounds read low 1.04 | locus YIL125W, strain kgd1, active compounds read low 1.02 | locus YIR030C, strain dcg1, active compounds read low 1.01 | locus YJL092W, strain hpr5, active compounds read low 0.971 | locus YJL095W, strain BCK1 (second series), active compounds read low 1.01 | locus YJL095W, strain BCK1, active compounds read low 1.06 and 0.975 | locus YJL115W, strain asf1, active compounds read low 0.982 | locus YJL129C, strain trk1, active compounds read low 0.963 | locus YJL134W, strain LCB3, active compounds read low 1.01 | locus YJL154C, strain vps35, active compounds read low 0.993 | locus YJL164C, strain tpk1, active compounds read low 1 | locus YJL166W, strain qcr8, active compounds read low 1.01 | locus YJL168C, strain set2, active compounds read low 1.01 | locus YJL187C, strain SWE1 (second series), active compounds read low 1.05 | locus YJL187C, strain SWE1, active compounds read low 0.994 | locus YJR043C, strain POL32, active compounds read low 0.975
